{
  "source": "paper PMC7862700",
  "about": "“An all-to-all approach to the identification of sequence-specific readers for epigenetic DNA modifications on cytosine”",
  "test_in_all_cases": "DAPPL (digital affinity profiling via proximity ligation, sequencing); 10 mM Tris-HCl pH 7.5, 50 mM NaCl, 1 mM DTT, 4% glycerol, room temperature, 30 min; GST-TFs on glutathione beads, 16-mer random dsDNA library, 0.1% formaldehyde crosslink after washing; high values mean tight binding",
  "key": {"[1]": {"biological_target": "ETV5 (Homo sapiens, UniProt P41161 1-510)", "sequence (P41161 whole entry, the tested form may be a part)": "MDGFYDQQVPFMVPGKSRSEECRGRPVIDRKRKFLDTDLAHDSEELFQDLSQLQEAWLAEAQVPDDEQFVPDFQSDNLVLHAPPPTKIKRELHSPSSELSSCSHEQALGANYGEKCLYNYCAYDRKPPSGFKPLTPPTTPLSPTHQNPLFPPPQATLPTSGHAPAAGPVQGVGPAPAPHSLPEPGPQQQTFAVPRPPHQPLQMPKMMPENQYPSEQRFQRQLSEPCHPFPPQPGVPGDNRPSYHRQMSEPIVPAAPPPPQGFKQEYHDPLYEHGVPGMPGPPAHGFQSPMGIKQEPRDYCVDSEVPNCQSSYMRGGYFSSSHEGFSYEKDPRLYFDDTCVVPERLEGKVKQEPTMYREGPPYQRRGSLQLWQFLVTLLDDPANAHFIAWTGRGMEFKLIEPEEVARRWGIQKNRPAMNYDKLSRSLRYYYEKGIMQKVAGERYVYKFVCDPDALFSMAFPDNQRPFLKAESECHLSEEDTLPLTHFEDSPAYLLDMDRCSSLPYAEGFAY", "details": "protein: recombinant; tags: N-terminal GST; dsDNA, one strand shown", "method_in_brief": "(§1)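 Binding signal is each hexamer's read frequency for a factor divided by its frequency in the tag-only sample. The factors were GST-fused human transcription factors from yeast, captured on glutathione beads, DNA-barcoded and pooled with that sample. Pools were incubated with 200 nmole of a random double-stranded 16-mer DNA library in Tris/NaCl/DTT/glycerol buffer at room temperature for 30 min, then washed, crosslinked with 0.1% formaldehyde, proximity-ligated with BsaI/T4 ligase (1 h, 37 °C), PCR-amplified and sequenced on an Illumina NextSeq500.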"}, "[2]": {"biological_target": "HSF1 (Homo sapiens, UniProt Q00613 1-529)", "sequence (Q00613 whole entry)": "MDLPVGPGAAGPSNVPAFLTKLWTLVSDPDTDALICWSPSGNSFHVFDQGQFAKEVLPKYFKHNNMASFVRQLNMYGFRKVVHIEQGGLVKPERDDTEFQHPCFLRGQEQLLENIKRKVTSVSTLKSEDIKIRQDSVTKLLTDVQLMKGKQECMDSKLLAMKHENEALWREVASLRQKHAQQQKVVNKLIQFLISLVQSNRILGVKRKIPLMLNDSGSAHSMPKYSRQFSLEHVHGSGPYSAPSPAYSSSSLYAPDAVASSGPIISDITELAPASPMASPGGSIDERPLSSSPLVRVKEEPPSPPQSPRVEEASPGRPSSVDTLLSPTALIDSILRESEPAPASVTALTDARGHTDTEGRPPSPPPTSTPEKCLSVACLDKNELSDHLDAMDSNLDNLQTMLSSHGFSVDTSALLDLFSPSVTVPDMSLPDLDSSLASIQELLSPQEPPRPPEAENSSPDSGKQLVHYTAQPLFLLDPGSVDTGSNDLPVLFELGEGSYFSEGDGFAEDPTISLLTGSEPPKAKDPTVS", "details": "protein: recombinant; tags: N-terminal GST; chain copies: 3; dsDNA, one strand shown", "method_in_brief": "as §1"}, "[3]": {"biological_target": "ELF4 (Homo sapiens, UniProt Q99607 1-663)", "sequence (Q99607 whole entry)": "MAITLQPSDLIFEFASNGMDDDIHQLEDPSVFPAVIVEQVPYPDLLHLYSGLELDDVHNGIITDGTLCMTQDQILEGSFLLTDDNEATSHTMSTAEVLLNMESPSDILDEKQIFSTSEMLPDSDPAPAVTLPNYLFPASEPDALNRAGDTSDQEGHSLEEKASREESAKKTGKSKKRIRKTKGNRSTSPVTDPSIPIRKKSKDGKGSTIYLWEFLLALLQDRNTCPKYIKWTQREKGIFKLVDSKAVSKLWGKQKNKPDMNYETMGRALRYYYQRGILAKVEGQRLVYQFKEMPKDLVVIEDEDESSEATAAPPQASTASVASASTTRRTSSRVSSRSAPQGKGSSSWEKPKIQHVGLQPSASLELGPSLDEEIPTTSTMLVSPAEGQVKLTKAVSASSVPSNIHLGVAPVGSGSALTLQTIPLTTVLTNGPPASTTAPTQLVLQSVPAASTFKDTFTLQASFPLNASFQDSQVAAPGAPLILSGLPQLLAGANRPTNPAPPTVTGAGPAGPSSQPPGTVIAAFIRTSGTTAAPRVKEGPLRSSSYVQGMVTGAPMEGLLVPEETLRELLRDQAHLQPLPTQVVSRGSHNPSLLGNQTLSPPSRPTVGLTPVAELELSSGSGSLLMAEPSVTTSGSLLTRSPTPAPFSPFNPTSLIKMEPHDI", "details": "protein: recombinant; tags: N-terminal GST; dsDNA, one strand shown", "method_in_brief": "as §1"}, "[4]": {"biological_target": "T1, ELK4 (Homo sapiens, UniProt P28324-2 1-405)", "T1 sequence": "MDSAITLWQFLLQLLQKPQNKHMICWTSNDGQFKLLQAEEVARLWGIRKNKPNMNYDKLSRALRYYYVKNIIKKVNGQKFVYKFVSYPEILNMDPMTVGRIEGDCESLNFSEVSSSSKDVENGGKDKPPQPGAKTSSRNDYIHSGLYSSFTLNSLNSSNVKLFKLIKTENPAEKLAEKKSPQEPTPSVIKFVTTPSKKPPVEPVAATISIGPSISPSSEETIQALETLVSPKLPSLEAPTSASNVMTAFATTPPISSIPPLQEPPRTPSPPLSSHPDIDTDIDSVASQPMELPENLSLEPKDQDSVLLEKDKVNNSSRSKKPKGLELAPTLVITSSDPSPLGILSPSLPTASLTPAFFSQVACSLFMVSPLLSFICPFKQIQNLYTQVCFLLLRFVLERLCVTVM", "details": "protein: recombinant; tags: N-terminal GST; dsDNA, one strand shown", "method_in_brief": "as §1"}, "[5]": {"biological_target": "T2, ETV2 (Homo sapiens, UniProt O00321 1-342)", "T2 sequence": "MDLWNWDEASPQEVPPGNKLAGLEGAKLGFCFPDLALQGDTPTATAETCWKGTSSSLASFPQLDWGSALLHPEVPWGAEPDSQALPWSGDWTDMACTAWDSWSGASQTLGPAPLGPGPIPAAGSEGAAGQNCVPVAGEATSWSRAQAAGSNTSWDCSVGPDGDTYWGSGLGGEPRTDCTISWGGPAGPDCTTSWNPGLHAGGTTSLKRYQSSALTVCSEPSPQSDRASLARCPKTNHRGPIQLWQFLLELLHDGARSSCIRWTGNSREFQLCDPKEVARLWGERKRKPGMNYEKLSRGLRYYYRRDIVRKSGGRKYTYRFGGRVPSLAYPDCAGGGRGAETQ", "details": "protein: recombinant; tags: N-terminal GST; dsDNA, one strand shown", "method_in_brief": "as §1"}, "[6]": {"biological_target": "T3, ELF3 (Homo sapiens, UniProt P78545 1-371)", "T3 sequence": "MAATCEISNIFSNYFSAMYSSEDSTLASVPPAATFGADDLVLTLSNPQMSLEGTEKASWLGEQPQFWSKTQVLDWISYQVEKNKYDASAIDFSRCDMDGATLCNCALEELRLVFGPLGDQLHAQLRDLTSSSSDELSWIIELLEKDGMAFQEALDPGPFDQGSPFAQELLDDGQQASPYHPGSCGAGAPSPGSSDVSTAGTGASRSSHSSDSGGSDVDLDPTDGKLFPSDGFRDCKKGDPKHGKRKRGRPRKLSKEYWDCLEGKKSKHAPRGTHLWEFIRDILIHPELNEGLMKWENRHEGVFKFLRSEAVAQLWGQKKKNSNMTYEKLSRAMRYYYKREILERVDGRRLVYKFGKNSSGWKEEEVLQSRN", "details": "protein: recombinant; tags: N-terminal GST; dsDNA, one strand shown", "method_in_brief": "as §1"}, "[7]": {"biological_target": "ETV1 (Homo sapiens, UniProt P50549 1-477)", "sequence (P50549 whole entry)": "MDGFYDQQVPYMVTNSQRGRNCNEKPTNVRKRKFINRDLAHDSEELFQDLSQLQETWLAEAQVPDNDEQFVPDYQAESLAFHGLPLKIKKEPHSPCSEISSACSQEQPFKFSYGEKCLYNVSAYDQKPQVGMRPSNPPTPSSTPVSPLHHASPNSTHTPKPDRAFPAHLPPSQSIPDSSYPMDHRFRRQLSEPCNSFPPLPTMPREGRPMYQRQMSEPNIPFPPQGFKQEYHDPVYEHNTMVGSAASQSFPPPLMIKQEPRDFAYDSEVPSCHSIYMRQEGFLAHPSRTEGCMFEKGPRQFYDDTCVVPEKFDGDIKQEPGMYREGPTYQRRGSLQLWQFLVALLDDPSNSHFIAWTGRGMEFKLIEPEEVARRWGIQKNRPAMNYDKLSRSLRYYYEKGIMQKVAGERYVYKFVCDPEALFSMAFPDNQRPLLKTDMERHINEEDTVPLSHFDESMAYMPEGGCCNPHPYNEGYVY", "details": "protein: recombinant; tags: N-terminal GST; dsDNA, one strand shown", "method_in_brief": "as §1"}, "[8]": {"biological_target": "T4, ETV3L (Homo sapiens, UniProt Q6ZN32 1-361)", "T4 sequence": "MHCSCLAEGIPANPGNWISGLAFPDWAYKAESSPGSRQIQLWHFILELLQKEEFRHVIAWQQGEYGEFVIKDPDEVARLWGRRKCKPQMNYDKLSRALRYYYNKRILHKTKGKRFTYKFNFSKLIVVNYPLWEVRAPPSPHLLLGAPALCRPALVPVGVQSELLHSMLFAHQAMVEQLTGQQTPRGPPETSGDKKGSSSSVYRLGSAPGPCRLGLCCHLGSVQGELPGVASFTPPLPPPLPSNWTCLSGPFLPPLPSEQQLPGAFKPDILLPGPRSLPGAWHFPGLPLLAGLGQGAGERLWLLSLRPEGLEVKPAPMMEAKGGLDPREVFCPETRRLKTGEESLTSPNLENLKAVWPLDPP", "details": "protein: recombinant; tags: N-terminal GST; dsDNA, one strand shown", "method_in_brief": "as §1"}, "[9]": {"biological_target": "T5, ELF5 (Homo sapiens, UniProt Q9UKW6-2 1-255)", "T5 sequence": "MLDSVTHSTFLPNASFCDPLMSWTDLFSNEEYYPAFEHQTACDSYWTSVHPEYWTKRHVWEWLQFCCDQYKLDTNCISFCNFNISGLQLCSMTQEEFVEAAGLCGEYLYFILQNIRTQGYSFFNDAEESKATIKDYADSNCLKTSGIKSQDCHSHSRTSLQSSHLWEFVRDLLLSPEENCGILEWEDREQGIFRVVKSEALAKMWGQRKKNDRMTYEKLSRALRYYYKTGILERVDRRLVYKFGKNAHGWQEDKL", "details": "protein: recombinant; tags: N-terminal GST; dsDNA, one strand shown", "method_in_brief": "as §1"}},
  "data": [
    {"sequence": "GAACCA", "values": [
      {"measurement": "binding signal", "setting": "[1]", "value": "1.02 fold enrichment (6-mer frequency, TF over GST control)"},
      {"measurement": "binding signal", "setting": "[2]", "value": "1.03 fold enrichment (6-mer frequency, TF over GST control)"},
      {"measurement": "binding signal", "setting": "[3]", "value": "1.02 fold enrichment (6-mer frequency, TF over GST control)"},
      {"measurement": "binding signal", "setting": "[4]", "value": "1.06 fold enrichment (6-mer frequency, TF over GST control)"},
      {"measurement": "binding signal", "setting": "[5]", "value": "1.02 fold enrichment (6-mer frequency, TF over GST control)"},
      {"measurement": "binding signal", "setting": "[6]", "value": "1.09 fold enrichment (6-mer frequency, TF over GST control)"},
      {"measurement": "binding signal", "setting": "[7]", "value": "1 fold enrichment (6-mer frequency, TF over GST control)"},
      {"measurement": "binding signal", "setting": "[8]", "value": "1.01 fold enrichment (6-mer frequency, TF over GST control)"},
      {"measurement": "binding signal", "setting": "[9]", "value": "1.01 fold enrichment (6-mer frequency, TF over GST control)"}
    ]}
  ]
}
